Sequences and labels used below:
B1: chr15:63448706:63448707:-_ENSG00000185088_ENST00000411926|hu_hu|FALSE|FALSE (ssRNA)
RNA: GGGAGUUCUACAGUCCGACGAUCUGAUCUUGUAGCAACCUGGACAUUUUACAUCCAUAAAGUAAGAAUUUGGACUUUGUACUAGGCGUUUCUUUUUAUGUUUUUUCUUUUCCUCUUCCAAGGACGGAUGUAGUAAAUCUCUAGCAACAGAGGAUUGAGCAUCA
B2: chr15:51674161:51674162:-_ENSMUSG00000022312_ENSMUST00000022925|mus_mus|motif|central (ssRNA)
RNA: GGGAGUUCUACAGUCCGACGAUCCUGAACAACCUCAGUGCCUUGUCCUUCUUCUUGAUAAUGUUUGAUUAUCUUUAAUACGGCCAGGCCGUCGAUCUGCACCUGCUUCACGGCCGAAUCUCCGGAGCCGCCUUUGCCUUUGCCCAACAGAGGAUUGAGCAUCA
B3: 109540647_109541272_703_CDS_ENSG00000076248_ENST00000242576|human|control|control (ssRNA)
RNA: GGGAGUUCUACAGUCCGACGAUCACGAACCGUGAGGACAGCGUUGAGAAGGAGAACACCUUGCUUGGCCCACCCAGAUAAAUCUCCAUGGCCAGGAUGAACAAAAUCCUCUAUGUCUGUAGACAACUCUUUAUAAAUGUUCUCCAACAGAGGAUUGAGCAUCA
B4: chr20:52835626:52835627:+_ENSG00000101132_ENST00000441080|hu_mus|FALSE|FALSE (ssRNA)
RNA: GGGAGUUCUACAGUCCGACGAUCUGCCUCGAGGUUUAUGUUGCUGCCAAAUUUCGCGUAUAGCUGCACCUUCAGGUCGGCUAACACCCGCUGGAUGGACGCCACUCUGGACUCUAAGGCAUCAAUCUCUUCUUGCAAAGUUUUCAACAGAGGAUUGAGCAUCA
B5: chr1:39494447:39494448:+_ENSG00000168653_ENST00000372967|hu_mus|hu_hu_hu_mus_False|48_48 (ssRNA)
RNA: GGGAGUUCUACAGUCCGACGAUCGCACCGAGCGGCGUUCUUAUAGGGCUGUUCUGCGCUUAGGAACAUAAAGUGCCGGUCCAGGCUAAGGCCGAACUUUUUCUGUAUGUCAAGGAAAGGCAUGGCUCUGCAGUGCCCUUGUCACAACAGAGGAUUGAGCAUCA
B6: chr2:131829505:131829506:-_ENSG00000152102_ENST00000409185|hu_mus|FALSE|FALSE (ssRNA)
RNA: GGGAGUUCUACAGUCCGACGAUCCGCUCCAGGGUACAUGUUAGGAGAAUAGGCAGGUGCUGCUGCAUAGCCCACAGGAAAACCAGCUGGAUAUCCAAUUCCUUUGGCAUUUGCAUAGGGAACGCCAGAAGACCCAGGGCUAUACAACAGAGGAUUGAGCAUCA
B7: chrX:71549762:71549763:+_ENSMUSG00000019087_ENSMUST00000019231|mus_mus|mus_mus_mus_hu_False|78_78 (ssRNA)
RNA: GGGAGUUCUACAGUCCGACGAUCAAACCCGUGUACUUCUUAUUGUUAGCACAACAUUCCCCCCCAACGAUAACGACAGCCAAGCAGGACAGACAGUUAAGUAGUACUUCCACACUCCCAAACUCAGGGAGCCCUAUAACCUUACAACAGAGGAUUGAGCAUCA
B8: chr1:235506153:235506154:+_ENSG00000152904_ENST00000391855|hu_hu|FALSE|FALSE (ssRNA)
RNA: GGGAGUUCUACAGUCCGACGAUCCUACUCACCUAUUUACUGUUUCUGGAGAAUAACAAAUUUUUUAAAAGGUGGUAAGGCUAAAAGACAAAAAAAAGAUUAACUAAAAUAAGCUAUGAGGUCCAAUCAAGAAUGGCUUAACAUCAACAGAGGAUUGAGCAUCA
B9: chr1:58468927:58468928:-_ENSMUSG00000026034_ENSMUST00000148330|mus_mus|mus_mus_mus_hu_False|98_108 (ssRNA)
RNA: GGGAGUUCUACAGUCCGACGAUCAAUCUAUAAUUACUGAAAGAUGUACCUUAGCUAUGUACUUAAUGAACCAAAUUACCCAAACAAAAUAAACAUGGCAAUAUAAAAAUGUUAAGAAUUUACAAAGCUGUACAAAAUAACUUACAACAGAGGAUUGAGCAUCA
B10: chr2:121263671:121263672:+_ENSMUSG00000027248_ENSMUST00000028683|mus_mus|FALSE|FALSE (ssRNA)
RNA: GGGAGUUCUACAGUCCGACGAUCAAAACGACAGUAUAAAGGGGGCACAUUUAUUGUCACUGUUCCAAAUGUACAAAAAAAAUUAGAAAAUAACCCCCCAACUCAAUUCCCCCCACCCCCACAACAUUCUUCCCAACACAAAUACAACAGAGGAUUGAGCAUCA
B11: chr1:120316058:120316059:+_ENSMUSG00000064302_ENSMUST00000049404|mus_mus|FALSE|FALSE (ssRNA)
RNA: GGGAGUUCUACAGUCCGACGAUCCACCAUGUGUGUCUGAAGAGCAGCUGGUAGGAUAUUAAAAGUCCAAUUUAAAUAACUAGUAGGCAAUAAAGGAGAGAGUGGCGGAGUGAUGAUCUACAACUGGGUCUGAAAUACUUCAUACAACAGAGGAUUGAGCAUCA
B12: chr10:123500321:123500322:-_ENSG00000107669_ENST00000369043|hu_mus|FALSE|FALSE (ssRNA)
RNA: GGGAGUUCUACAGUCCGACGAUCGAUAUGCUAAGAAACCACACAAAACUGGCAUUUGCAAAUGGAUAAAAAUAGGAUAGAUUGCUUGAAAGAAAACAUAAACAAUAAUUUUAUCUAAAUAAUUUUAAUUGAGUGACUAUAUUCCAACAGAGGAUUGAGCAUCA
B13: chr12:55960871:55960872:-_ENSMUSG00000062929_ENSMUST00000078124|mus_hu|FALSE|FALSE (ssRNA)
RNA: GGGAGUUCUACAGUCCGACGAUCUACUAAUGUUUAAGACUGCUAUUAUCAAUUCCUAUUCCAAUUCAAUUUGCAAAAUAUAUUCAGAAAUAGUAGGUGAAAUGACUGUUCCGAAACAUCAGAAGUAUCAUUAAACUUUUAAAGCAACAGAGGAUUGAGCAUCA
B14: chr10:62229464:62229465:-_ENSMUSG00000020074_ENSMUST00000020268|mus_mus|FALSE|FALSE (ssRNA)
RNA: GGGAGUUCUACAGUCCGACGAUCCAGUUGAAAUGGUCUUGACAAAGGGAAAGCAUCCACCCAUGUAAACUGAGCAUCAAAAAAGUCACUAGGAAUAUAUAAGUUCUGAUAACGGCGCCUUAGUUCCAUCAUGUCACAACUGGGCAACAGAGGAUUGAGCAUCA
B15: chr10:62229464:62229465:-_ENSMUSG00000020074_ENSMUST00000020268|mus_hu|FALSE|FALSE (ssRNA)
RNA: B14 RNA with U27C, C69U, A93U, U99C, G102A, C105U
B16: chr10:33190432:33190433:-_ENSG00000150093_ENST00000302278|hu_mus|hu_hu_hu_mus_True|68_78 (ssRNA)
RNA: GGGAGUUCUACAGUCCGACGAUCUACAUUUUCCAAACCUGCAUGUGAAUAAAACCCUGGCAAUAUUGCCCUAAAGCUACCCUACUGUGACUAAGAUGCUGCUGCUGUGAGCUUGGUGUUGCAAAAUCCGCCUGAGUAGGAUUCCAACAGAGGAUUGAGCAUCA
B17: chr17:65336665:65336666:-_ENSG00000197170_ENST00000356126|hu_mus|FALSE|FALSE (ssRNA)
RNA: GGGAGUUCUACAGUCCGACGAUCACACAUGUCCUGUUUUUAUUACUAUCACGUGGCUGUCAGGUGAAUAAAAACAAAUAGUAUGAACACACUCAAGGAAAGCUGAGACACAAACCUUUCUGUCUUCAGACUGAAAAAAUGUUUCAACAGAGGAUUGAGCAUCA
B18: chr14:105707756:105707757:+_ENSMUSG00000053253_ENSMUST00000138283|mus_hu|motif|central (ssRNA)
RNA: GGGAGUUCUACAGUCCGACGAUCAUUUAUUUUUCUUAUAAAGGACAUUUGGUAUUCCCACAUUUUCUUAAAAUUUGUCCGGAAACAAAUUCUAUCUUUAACACUCACGUUUCUAAAUAUAUAUAUGUGUGUGUGUAUAUAUAUCAACAGAGGAUUGAGCAUCA
B19: chr8:117878989:117878990:-_ENSG00000164754_ENST00000297338|hu_hu|hu_hu_hu_mus_True|68_98 (ssRNA)
RNA: GGGAGUUCUACAGUCCGACGAUCCCAGAGGCCCUCGUUUACUGAGAACAAAAUGUGCGUAGAACAUUGUUCUGGCUUGCUAUGAAAUAAGAAGAAACCUGGAUCUCGGCGGGGAGCCGGGAGGGGUGGGUGGCCCGGGGAGGGCAACAGAGGAUUGAGCAUCA
B20: chr10:79719409:79719410:+_ENSMUSG00000020153_ENSMUST00000020361|mus_mus|FALSE|FALSE (ssRNA)
RNA: GGGAGUUCUACAGUCCGACGAUCCCAGAUCUUCAGCUUCUGUUCACGCUUGAUCUUCCGUUGCAGCUGCAAGAUGCCAUAAAGGAGUGCUUCGGCCGUGGGCGGGCAGCCUGGCACAUAGAUGUCCACUGGCACAAUGCGGUCCAACAGAGGAUUGAGCAUCA
B21: chr7:149068622:149068623:-_ENSMUSG00000025139_ENSMUST00000001950|mus_hu|mus_mus_mus_hu_False|38_48 (ssRNA)
RNA: GGGAGUUCUACAGUCCGACGAUCGUGAGGCCUCUGAGUGUGGCUUGUGGUCUGUCCUGGGUUAGAGUUGUUAAUAUCACGGAACAUACCACUUAAGGAGGUUCUGCCCCGCCUGACACCUUCAUUCCCAAUGGAGAAGAAAUCCAACAGAGGAUUGAGCAUCA
B22: chr7:54823571:54823572:-_ENSG00000132432_ENST00000352861|hu_mus|hu_hu_hu_mus_False|48_88 (ssRNA)
RNA: GGGAGUUCUACAGUCCGACGAUCUCCCAUGAUAGCAAAUCCUAUAGCUGUUGCCAUGGCAAUCUUCUGGAAUUCUUUUCUGUCGGGUUUAGUGCAUCUUUUAACCAGCCGAAUUGAGUCCUUUACAAACUGCCGGCUGGGCUCCAACAGAGGAUUGAGCAUCA

Numbering of substitutions follows the chain as printed. Whole data set: some 24,000 sequences, median “enrichment r” near 0.99, cut for the highest 2% near 3.7. This excerpt belongs to a sample that is enriched for the highest values.

The experiment has as its target T1, UNK ZnF1-3 (human, UniProt Q9C0B0 31-174).
T1 sequence: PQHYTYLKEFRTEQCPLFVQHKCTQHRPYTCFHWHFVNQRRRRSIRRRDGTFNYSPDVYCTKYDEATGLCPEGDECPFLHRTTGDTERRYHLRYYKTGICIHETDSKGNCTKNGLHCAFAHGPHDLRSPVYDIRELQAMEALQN
As to the kind of experiment: nsRBNS (natural sequence RNA bind-n-seq); RBNS binding buffer (assumed for nsRBNS): 25 mM Tris pH 7.5, 150 mM KCl, 3 mM MgCl2, 0.01% Triton X-100, 500 ug/ml BSA, 20 U/ml SUPERase-In, 4 C; UNK is unkempt and MSI1 is Musashi-1; names of the RNAs are library labels; protein concentration not given here; high values mean tight binding.
Take B1: the binding signal worked out at 0.655 enrichment R.
With B2 the figure was 0.51 enrichment R.
Consider B3, for which the binding signal is 1.34 enrichment R.
With B4 the figure was 0.762 enrichment R; with B5, 0.888 enrichment R; with B6, 0.945 enrichment R.
With B7 the figure was 1.31 enrichment R; with B8, 5.06 enrichment R; with B9, 1.97 enrichment R.
In the case of B10, the binding signal turned out to be 5.9 enrichment R.
For B11, the binding signal turned out to be 2.28 enrichment R.
Regarding B12, the binding signal worked out at 5.07 enrichment R.
With B13 the figure was 0.797 enrichment R; with B14, 3.38 enrichment R; with B15, 6.32 enrichment R.
The same measure for B16: 1.15 enrichment R; for B17: 1.19 enrichment R; for B18: 0.913 enrichment R.
As to B19, the binding signal came to 2.44 enrichment R.
The same measure for B20: 0.695 enrichment R; for B21: 0.716 enrichment R; for B22: 0.587 enrichment R.
